Measurements taken from the supplement of paper PMC13380429.

Test system: Vero E6 infected with SARS-CoV-2
Experiment: inhibition of SARS-CoV-2 cytopathic effect; higher = more antiviral protection, active = above 15
Settings: 48 h

Measured: inhibition of SARS-CoV-2 cytopathic effect

C=CC(=O)Nc1cccc(Nc2nc(Nc3ccc(OCCOC)cc3)ncc2F)c1
inactive: 1 nM -0.6% | 8.33 nM 2.81% | 100 nM 0.54% | 833.33 nM -6.55% | 10000 nM -11.3%

O=C(NO)C1(CS(=O)(=O)c2ccc(Oc3ccc(Cl)cc3)cc2)CCOCC1
inactive: 1 nM -0.75% | 8.33 nM -2.34% | 100 nM 0.31% | 833.33 nM -0.91% | 10000 nM -11.7%

c1cc2c(cc1[C@H]1OC[C@H]3[C@@H]1CO[C@@H]3c1ccc3c(c1)OCO3)OCO2 [sesamin]
inactive: 1 nM -1.62% | 8.33 nM -0.09% | 100 nM -0.37% | 833.33 nM 0.48% | 10000 nM -1.08%

CO[C@H]1[C@H](O)[C@@H](O)[C@@H](O)[C@H](O)[C@@H]1O [pinitol]
inactive: 1 nM 0.84% | 8.33 nM -0.26% | 100 nM -2.68% | 833.33 nM -0.47% | 10000 nM 1.55%

NCC(CC(=O)O)c1ccc(Cl)cc1 (stereo not given) [baclofen]
inactive: 1 nM -0.225% | 8.33 nM -1.56% | 100 nM -2.14% | 833.33 nM 0.04% | 10000 nM -0.06%

Cn1cc(C2=C(c3ccc(Cl)cc3Cl)C(=O)NC2=O)c2ccccc21
active: 10000 nM 20.8%
inactive: 1 nM 2.26% | 8.33 nM 6.22% | 100 nM 4.19% | 833.33 nM 1.47%

CCCC(=O)C1CCN(c2ncnc3c2CN(C(=O)c2ccc(-c4ccccc4)cc2)CC3)CC1
inactive: 1 nM -1.91% | 8.33 nM -1.68% | 100 nM 2.34% | 833.33 nM -0.3% | 10000 nM -1.38%
